40 compounds from ChEMBL document CHEMBL3988442, “University of Dundee, Small-Polar-MMV Screening Library” (2021) can be followed below.

For this assay, the target named is AMP-activated protein kinase, AMPK (Homo sapiens) (UniProt P54646+O43741+P54619+Q9UGJ0+Q9Y478+Q13131+Q9UGI9). Put plainly: AMP-dependent Kinase enzyme assay. An in vitro enzyme assay that detects ADP turnover that is directly proportional to AMPK activity. This uses naive AMPK that is activated during the assay with MK-8722. Also noted: scale not given: direction of the effect not stated beside the values. The assay is classed as functional. Particulars: 30 µM.
With `O=C(CC1CCCC1)NCCNCc1cccc2c1OCCO2`, the Percent Effect was -3.45%. With `O=S(=O)(NCC1(c2cccs2)CCOCC1)c1ccc2c(c1)OCCO2`, the Percent Effect is -2.31%.

For the compound `COc1ccc(C)cc1CN(CC(N)=O)C(C)C`, the Percent Effect came out at 0.855%. `COc1cc(COCC2CCN(Cc3cccnc3)CC2)cc(OC)c1`: the Percent Effect came to 1.38%. Regarding `Cc1cc(NCCc2nc(C)c[nH]2)nc(-c2ccccc2O)n1`, the Percent Effect was 17.8%. In the case of `Cc1cc(C)n(CCCN(C)c2cc(N(C)C)ncn2)n1` it was 0.376%; in that of `CN(Cc1ccccc1)c1cnn(CC2CCCCO2)c(=O)c1` (stereo not given), 7.07%; in that of `CN(CC1(CO)CCC1)c1nc2c(c(=O)[nH]1)Cc1ccccc1OC2`, 1.42%. With `CC(C)n1cnnc1SCCN(C)c1ccccc1`, the Percent Effect turned out to be 8.44%. For the compound `NC(=O)C(NC1CCN(CC2CCCCC2)CC1)c1ccc(F)cc1` (stereo not given), the Percent Effect was -4.02%. With `CC(NC(=O)N1CCC1)c1ccc(S(C)(=O)=O)cc1` (stereo not given), the Percent Effect was 4.53%. For the compound `CC(c1ccc(F)cc1F)N1CCN(CCN2CCCC2=O)CC1` (stereo not given), the Percent Effect was -18%. As for `Cc1cc(-c2cnc(N3CCCC(C)C3)nc2C(C)C)on1` (stereo not given), the Percent Effect worked out at 10.4%. As for `O=C1OCCCN1Cc1nc(-c2ccc(N3CCCCC3)cc2)no1`, the Percent Effect was -1.59%. In the case of `CC(=O)NCC1CCCN(C(=O)Cc2c(C)noc2C)C1` (stereo not given) it was -3.15%; in that of `CCN(C)S(=O)(=O)N[C@H]1CN(c2ccc(F)cn2)C[C@@H]1C(C)C`, -6.05%; in that of `NC(=O)c1ccc(NC2CCOC3(CCCC3)C2)nn1` (stereo not given), 0.506%. The same measure for `COc1ccc2c(c1)OCC(C(=O)NCc1nc3c(s1)CCCC3)C2` (stereo not given): 8.94%. Take `CS(=O)(=O)C1(CNCc2cccc(-n3cccn3)c2)CCOCC1`: the Percent Effect was 3.19%.

Take `Cc1cc(C[S+]([O-])Cc2ccccc2F)on1` (stereo not given): the Percent Effect turned out to be 6.4%.

Consider `Cn1cnc(S(=O)(=O)N2C[C@@H]3CC[C@H](C2)N(Cc2ccccn2)C3)c1`, for which the Percent Effect stood at 84.4%. The same measure for `CN(Cc1ccccc1CNC(=O)C1CNC(=O)N1)C1CCCCC1` (stereo not given): -6.64%; for `Cn1ncnc1NCc1ccc(Br)cc1`: 6.33%; for `CC(c1ncc(-c2ccccc2)o1)N1CCN(C(=O)N(C)C)CC1` (stereo not given): -7.85%. With `Cc1ccc(C(CNC(=O)c2cc(=O)c3ccccc3[nH]2)N(C)C)cc1` (stereo not given), the Percent Effect amounted to 6.26%. For the compound `Fc1cccc(CN2CCC[C@H](Cn3nnc(-c4ccccn4)n3)C2)c1`, the Percent Effect was 9.12%. Consider `CCOC(=O)CC1(Nc2nc(C)nc3c2cnn3C)CCCCC1`, for which the Percent Effect was 14.9%. With `Cc1ccccc1Cn1cnc2oc(C)c(C(=O)O)c2c1=O`, the Percent Effect was found to be 9.55%. For the compound `Cc1n[nH]c(C)c1CCC(=O)N1CCc2c(nc[nH]c2=O)C1`, the Percent Effect is -0.287%. For `CCC(=O)N1CCC(c2ncc(C(=O)Nc3ccccc3)c(C)n2)C1` (stereo not given), the Percent Effect was 8.33%. In the case of `COCCN1CC2(CCCN(Cc3cc(=O)c(OC)co3)C2)CCC1=O` (stereo not given) it was -2.15%; in that of `CC(C)OCCN1CCC(Nc2nccnc2C#N)CC1`, -5.15%. For `Cc1ccc(F)c(C(=O)Nc2c(C(N)=O)n[nH]c2C)c1`, the Percent Effect is 9.84%. For the compound `Cc1nsc(C(=O)NCCc2ccc(F)cc2)n1`, the Percent Effect is -2.41%. In the case of `CCOC(=O)c1n[nH]cc1CN1CCOC(Cc2ccc(OC)cc2)C1` (stereo not given), the Percent Effect amounted to 2.27%. Turning to `COc1ccc(C2(C(=O)N3C[C@@H](C(=O)O)[C@H](C(C)C)C3)CC2)cc1`, the Percent Effect is 2.55%.

With `COCc1nn(Cc2ccc(Cl)s2)c(=O)o1`, the Percent Effect amounted to 6.29%. Turning to `CC(C(=O)NCC(C)(C)c1ccc(Br)cc1)n1cncn1` (stereo not given), the Percent Effect stood at 0.177%.

In the case of `CSc1ccc(C(=O)C2CCCN(C(=O)CCn3cnnn3)C2)cc1` (stereo not given), the Percent Effect is 10.2%.

With `c1ccc(N2CCC(OCC3CCCCO3)CC2)nc1` (stereo not given), the Percent Effect was 6.76%.
